Unmarked numbers belong to inactive results. How the calls were made is not given here.
tested on: HIV-1 nucleocapsid protein NCp7 (binding to TG oligonucleotide); assay: HIV Nucleocapsid (AID 346); details: HIV-1 NC / fluorescein-TGTGTGTG probe, fluorescence polarization;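 further: potency is for inhibitors that block NC binding and lower polarization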
Method in brief: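 HIV-1 NC (100 nM) binding to fluorescein-labelled ssDNA TG4xF (10 nM) in Hepes pH 7.5, 250mM NaCl, 1uM ZnCl2, TCEP and 2-mercaptoethanol; compounds pin-transferred, 1 hr room temperature, fluorescence polarization read on CCD imager.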
Potency means the concentration at half of the fitted maximal effect.

| SMILES | Potency [µM] |
| --- | --- |
| Cn1cccc1C(=O)N1CCC2(CC1)CN(c1ccncc1)C2 | > 20 |
| O=c1c(-c2cc(F)cc(F)c2)nc2cncnc2n1Cc1ccccc1 | > 20 |
| O=C(Nc1ccccc1)N1CC[C@@]2(CCCN(C(=O)c3cnccn3)C2)C1 | > 20 |
| COc1ccc(-c2nc3cnc(N4CCNCC4)nc3n(Cc3cccc(OC)c3)c2=O)cc1 | > 20 |
| Cc1ccccc1-c1nccc(NCc2cccs2)n1 | > 20 |
| COc1ccccc1-c1cc(Nc2ccc(F)cc2)ncn1 | > 20 |
| CNc1ncncc1-c1c(C)noc1C | > 20 |
| N#CCCn1c(=O)c(CCc2ccccc2)nc2cnc(Oc3ccccc3)nc21 | > 20 |
| Cc1noc(C)c1-c1nc(NC2CC2)c2ccccc2n1 | > 20 |
| O=C(c1ccncc1)N1CCC2(CCN(Cc3nccs3)CC2)CC1 | > 20 |
| c1ccc(Nc2ncnc3ccc(-c4ccc5c(c4)OCO5)cc23)cc1 | > 20 |
| CC(=O)NCCNc1ncnc2ccc(-c3c(C)noc3C)cc12 | > 20 |
| Cc1cnc(CNc2cc(-c3cccc(NS(C)(=O)=O)c3)ncn2)cn1 | > 20 |
| COCC(=O)N1CCC2(CCCN(C(c3ccccc3)c3ccccc3)C2)CC1 | > 20 |
| COc1ccccc1CNc1ccnc(-c2c(C)noc2C)n1 | > 20 |
| CN(C)c1ncc2nc(-c3ccccc3)c(=O)n(Cc3ccc(F)cc3)c2n1 | > 20 |

From PubChem BioAssay (NCATS)
